ssDAF12 agonist: S. stercoralis DAF-12 activation, primary screen | HEK293 ssDAF-12/GRIP1 lit1-tk-luc reporter, luminescence; % of 3 µM dafachronic acid response | 1% of 370,000 active | activation, % at 6.8 µM;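 active means activation above the mean over all tested compounds plus 3 SD, cut at about 0.9% in these data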;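 further: 0% = DMSO-only wells and 100% = 3 µM delta7-dafachronic acid wells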
hgDAF-12 ag: activates the H. glycines DAF-12 receptor ligand-binding domain; HEK293 GAL4-hgDAF12 UAS-luciferase reporter, agonist luminescence; normalized to butyrate control; activation, % at 6.8 µM; 1.8% of 370,000 active;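 active means activation above a cutoff set at the mean of all screened compounds plus 3 SD, cut at about 10% in these data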;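 further: 0% = DMSO wells and 100% = sodium butyrate wells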
DAX1 inh-1: DAX1 (NR0B1) inhibition, primary screen; HEK293T StAR-luciferase reporter, SF-1/DAX-1 repression relief; inhibition, % at 6.8 µM; 1.1% of 370,000 active;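 active means inhibition above the mean over all tested compounds plus 3 SD, cut at about 3.6% in these data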;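 further: 0% = DAX-1 cells with DMSO and 100% = cells lacking DAX-1 with DMSO; higher inhibition means more luminescence from relief of DAX-1 repression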
DAX1 inh-2: inhibits human nuclear receptor DAX1 | HEK293 Gal4-DAX1 luciferase reporter, luminescence | inhibition, % at 6.75 µM | 0.99% of 340,000 active;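 active means inhibition above the mean over all tested compounds plus 3 SD, cut at about 4.2% in these data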;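 further: 0% = DAX1-transfected cells with DMSO and 100% = empty-vector control cells with DMSO; inhibition shows as a rise in luminescence from relieved DAX1 repression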
Target sequence (P51843 207-470 limits assumed): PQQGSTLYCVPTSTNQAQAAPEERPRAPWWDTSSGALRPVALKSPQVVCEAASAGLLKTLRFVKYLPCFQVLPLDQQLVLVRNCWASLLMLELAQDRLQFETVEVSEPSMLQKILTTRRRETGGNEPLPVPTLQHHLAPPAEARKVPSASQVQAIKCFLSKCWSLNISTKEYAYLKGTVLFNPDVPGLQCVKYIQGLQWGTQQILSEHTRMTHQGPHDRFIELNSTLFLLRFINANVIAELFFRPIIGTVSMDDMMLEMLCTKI
hcDAF-12 act: H. contortus DAF-12 activation, primary screen; activation, % at 6.8 µM; 1.4% of 370,000 active; HEK293 hcDAF-12 lit1-tk-luc reporter, luminescence; 0% DMSO, 100% Δ7-dafachronic acid;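 active means activation above the mean of all tested compounds plus 3 SD, cut at about 5.5% in these data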;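 further: 100% = response to 3 µM Δ7-dafachronic acid high control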
DAX1 conf: confirmation of human DAX1 (NR0B1) inhibitors; shares compounds with DAX1 inh-1; HEK293T StAR-promoter luciferase reporter, SF-1/DAX-1 repression; AID 652134; inhibition, % at 6.8 µM; 87% of 2,400 active;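 active means inhibition above the average of every tested compound plus 3 SD, cut at about 3.8% in these data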;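 further: 0% = DAX-1 cells with DMSO and 100% = no DAX-1 control cells with DMSO; active compounds raise luminescence by relieving repression of the StAR reporter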
SF1 AF2mut Luc: nonselective inhibitor or artifact in SF-1 mutant DAX1 counter-screen; HEK293 StAR-luciferase, SF-1 AF2 mutant, luminescence; inhibition, % at 6.8 µM; shares compounds with DAX1 inh-1; 78% of 2,400 active;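 active means inhibition above the mean of all tested compounds plus 3 SD, cut at about 3% in these data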;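 further: 0% = DAX-1 transfected cells with DMSO and 100% = cells without DAX-1 with DMSO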
LXRb hcDAF ctr: counter-screen for hcDAF-12 agonists: agonists of human LXR-beta; shares compounds with hcDAF-12 act; HEK293 Gal4-LXR tk-luc reporter, luminescence, 24 h; normalized: DMSO 0%, positive control 100%; activation, % at 6.8 µM; 3,400 tested, under 10 active; AID 743027;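 active means mean percent activation of the reporter above a cutoff set as the average over tested compounds plus their standard deviation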
Target sequence (P55055 whole entry, looked up, the tested form may be a part): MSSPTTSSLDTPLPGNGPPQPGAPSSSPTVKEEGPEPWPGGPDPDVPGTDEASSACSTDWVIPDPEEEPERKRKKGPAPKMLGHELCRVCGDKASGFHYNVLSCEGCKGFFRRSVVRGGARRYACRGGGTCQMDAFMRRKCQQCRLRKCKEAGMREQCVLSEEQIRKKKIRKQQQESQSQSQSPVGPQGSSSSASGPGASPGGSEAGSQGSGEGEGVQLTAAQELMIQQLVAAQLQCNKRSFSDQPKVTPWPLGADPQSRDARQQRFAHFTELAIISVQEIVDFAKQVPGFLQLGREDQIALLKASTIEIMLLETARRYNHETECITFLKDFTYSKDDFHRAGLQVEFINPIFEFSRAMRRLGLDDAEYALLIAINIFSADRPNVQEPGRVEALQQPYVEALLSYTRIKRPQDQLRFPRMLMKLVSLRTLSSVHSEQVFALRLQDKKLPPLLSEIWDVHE
hcDAF12 ag: hcDAF-12 agonism, confirmation assay; shares compounds with hcDAF-12 act; HEK293 hcDAF-12 lit1-tk-luc reporter, luminescence; % of Δ7-dafachronic acid response; activation, % at 6.8 µM; 61% of 3,400 active; AID 743032;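 active means mean activation across triplicate tests above the threshold derived from the earlier primary screen, cut at about 5.5% in these data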;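 further: 0% = DMSO only wells and 100% = 3 µM Δ7-dafachronic acid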
hgDAF12 ag: hgDAF-12 agonism, confirmation assay | shares compounds with hgDAF-12 ag | HEK293 GAL4-hgDAF12 luciferase reporter, agonist mode; percent of butyrate response | activation, % at 6.8 µM | 80% of 3,300 active;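 active means mean activation over triplicate wells above the hit cutoff derived from the earlier primary screen, cut at about 11% in these data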;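 further: 0% = DMSO low control and 100% = 2 mM sodium butyrate high control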
LXR ag 2: activates human LXR-beta, counter-screen for DAF-12 agonists | HEK293 Gal4-LXR luciferase reporter, 24 h | shares compounds with hgDAF-12 ag | AID 743051 | activation, % at 6.8 µM | 3,300 tested, under 10 active;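 active means mean activation of the triplicate above a set limit carried over from the primary screen, none filed active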
* = called active by the depositor; / = no result shown. A selection: hits, their analogues and other compounds. The true share with any hit is near 4.1%.

SMILES | ssDAF12 agonist | hgDAF-12 ag | DAX1 inh-1 | DAX1 inh-2 | hcDAF-12 act | DAX1 conf | SF1 AF2mut Luc | others
N#Cc1ccc2nc(-c3ccc(CN4CCC(n5c(=O)[nH]c6cc(Cl)ccc65)CC4)cc3)c(-c3ccccc3)nc2c1 | -2 | 0 | -2 | / | -3 | / | /
COc1ccc(-n2c(-c3ccc(C)cc3)nc3ccccc3c2=O)cc1 | -1 | 1 | 0 | 2 | -1 | / | /
COc1ccc(-c2nn(CCC#N)cc2C(=O)Nc2ccccc2Br)cc1 | -2 | 0 | 0 | -2 | -1 | / | /
CCOC(=O)[C@]12Cc3c(cc(OC)c(OC)c3OC)[C@H]1N(C)C(=O)c1cc(OC)ccc12 | -1 | 0 | 4.7* | / | 2 | 9.5* | 14*
O=C(NCCN1CCC2(CC1)C(=O)NCN2c1ccccc1)c1ccc(OC(F)(F)F)cc1 | -1 | -1 | -1 | / | 2 | / | /
Cc1ccc2nc(-c3ccc(CN4CCC(n5nnc6ccccc65)CC4)cc3)c(-c3ccccc3)nc2c1 | -2 | -3 | -4 | / | -4 | / | /
CC1CCN(CC(=O)c2ccc3c(c2)OCCO3)CC1 | 0 | 17* | 8.0* | 3 | 8.9* | 14* | 8.6* | LXRb hcDAF ctr=2;hcDAF12 ag=8.3*;hgDAF12 ag=16*;LXR ag 2=1
Cc1ccc(N2C(=O)/C(=C/N3CCN(C(=O)c4ccco4)CC3)C(=O)NC2=S)cc1C | -1 | 0 | 0 | 1 | 0 | / | /
CN(C)C(=O)Oc1ccc(-c2cn3cc(Cl)ccc3n2)cc1 | 1 | 17* | 6.1* | -1 | 7.8* | 16* | 6.3* | LXRb hcDAF ctr=1;hcDAF12 ag=4;hgDAF12 ag=15*;LXR ag 2=1
NC(Cc1nc2ccccc2[nH]1)c1ccc(Cl)cc1 (configuration not stated) | 1 | 14* | 3 | 3 | 5 | / | / | hgDAF12 ag=15*;LXR ag 2=0
C[C@H]1CCC/C=C/[C@@H]2C[C@H](O)C[C@H]2[C@H](O)/C=C/C(=O)O1 | -2 | -1 | 4.4* | -3 | -3 | 10* | 2
COc1ccc(-c2nc3ccccc3c(=O)o2)cc1 | 0 | 6 | 2 | 0 | 5.9* | / | /
CCOC(=O)[C@]12Cc3c(cc(OC)c(OC)c3OC)[C@H]1N(C(C)C)C(=O)c1ccccc12 | -1 | -1 | 5.5* | / | 0 | 4.6* | 6.4*
CCOC(=O)CNC(=O)N1Cc2cc(Br)ccc2-n2nncc2C1 | -1 | 3 | 0 | / | 0 | / | /
Nc1ccccc1C(=O)OCCc1ccccc1 | 0 | 24* | 5.6* | 1 | 11* | 13* | 4.1* | LXRb hcDAF ctr=2;hcDAF12 ag=9.7*;hgDAF12 ag=15*;LXR ag 2=1
CCOC(=O)[C@]12Cc3ccccc3[C@H]1N(C(C)C)C(=O)c1cc(OC)ccc12 | -1 | -4 | 7.0* | / | 0 | 6.0* | 16*
N#Cc1ccc(NC(=S)N2Cc3ccc(Br)cc3-n3nncc3C2)cc1 | -1 | -3 | -1 | / | -2 | / | /
C=CCn1c(O)c(C(CC)=NCc2ccco2)c(=O)[nH]c1=O | 0 | 0 | 0 | 4.9* | 0 | / | /
C1=C(c2c[nH]c3ccccc23)CCN(Cc2ccccc2)C1 | -1 | -6 | -2 | -4 | -2 | / | /
Cc1cc(OCC(=O)N2CCCN(C)CC2)ccc1Cl | 0 | 2 | 5.2* | 0 | 0 | 3 | 0
C=CCn1c(O)c(/C=C2/C=CC=N2)c(=O)[nH]c1=O | -1 | 1 | 1 | 1 | -1 | / | /
CCOc1ccc(N2C(=O)NC(=O)/C(=C\c3cc(OC)c(OC)cc3[N+](=O)[O-])C2=O)cc1 | / | / | / | -1 | / | / | /
CCOC(=O)c1c(C)[nH]c(C(=O)C(Cc2ccccc2)N(C)C)c1C (configuration not stated) | -1 | 3 | -1 | 0 | -2 | / | /
Cc1cc2c(cc1C)NP(=S)(c1ccccc1)N2 | 1.2* | 19* | 11* | 0 | 8.0* | 13* | 8.4* | LXRb hcDAF ctr=2;hcDAF12 ag=13*
O=C(NCCN1CCC2(CC1)C(=O)NCN2c1ccccc1)c1cc(C(F)(F)F)ccc1C(F)(F)F | -1 | 0 | -1 | / | 1 | / | /
SMILES | ssDAF12 agonist | hgDAF-12 ag | DAX1 inh-1 | DAX1 inh-2 | hcDAF-12 act | DAX1 conf | SF1 AF2mut Luc | others
CSC(=Nc1ccccc1)c1c(O)n(C)c(=O)n(C)c1=O | -1 | 4 | 0 | 0 | 5.7* | / | /
COc1ccc(-c2cc(=NCCC(=O)O)c3cc(C)ccc3o2)cc1 | -1 | 23* | 7.0* | 2 | 6.5* | 13* | 8.8* | hgDAF12 ag=10*;LXR ag 2=0
O=C(c1cc2c(s1)-c1ccccc1OC2)N1CCC2(CC1)OCCO2 | 0 | 14* | 0 | 3 | 3 | / | / | hgDAF12 ag=19*;LXR ag 2=1
O=C1NC(=O)C(=Cc2ccc(Oc3ccc([N+](=O)[O-])cc3)cc2)C(=O)N1 | / | / | / | 1 | / | / | /
COc1ccccc1/C=N/N=C(/N)N[N+](=O)[O-] | -2 | 16* | 0 | 0 | 0 | / | / | hgDAF12 ag=1;LXR ag 2=0
CN1C2(C)c3ccccc3C1(c1ccccc1)c1ccccc12 | -1 | -3 | -1 | / | 0 | / | /
CCC12CCN(CC3(O)CC3)C(Cc3ccc(O)cc31)C2(C)C (configuration not stated) | -1 | -2 | 0 | / | 0 | / | /
CC1CN(CC(=O)c2ccccc2Cl)CC(C)O1 (configuration not stated) | -1 | 4 | 0 | 1 | 1 | / | /
O=C(NCCN1CCC2(CC1)C(=O)NCN2c1ccccc1)c1ccccc1C(F)(F)F | -1 | -1 | -1 | / | 0 | / | /
COc1ccc(-c2cc(=Nc3ccccc3)c3cc(C)ccc3o2)cc1 | 0 | 22* | 5.1* | -1 | 7.3* | 6.1* | 4.3* | LXRb hcDAF ctr=0;hcDAF12 ag=1;hgDAF12 ag=18*;LXR ag 2=1
COC(=O)C1(N(C)c2ccccc2)CCN(Cc2ccccc2)CC1 | -1 | 0 | 1 | / | 2 | / | /
Clc1ccc([C@H]2CC3CCC2N3)cn1 (some centres not stated) | -1 | 2 | 0 | / | 2 | / | /
NC(Cc1ccccc1)c1nc2ccccc2[nH]1 (configuration not stated) | 0 | 1 | 0 | 2 | 2 | / | /
